In the supplement of paper PMC6555819:

Tests used:
Assay in all cases: PBM binding z-score (relative to random genomic background probes); higher = stronger binding; sequences stand for … in GC…GCGATTGACAGCGTAGAATGAAGG
[1] = system: PPARg:RXRa DBDmut IVT, anti-RXR (DBD mutation: RXRa K156A/R161A, NR concentration 270 nM, RXRa partner concentration 90 nM)
How it was run: (§1)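 Custom Agilent 4×180K protein-binding microarrays carried double-stranded probes, each with a 34-nt variable region. These regions held direct-repeat seeds, single-nucleotide variants, half-site ablations and random human genomic background sequences. Ligand-free nuclear receptor dimers were incubated on the arrays for 1 h, antibodies against each partner (one per run) detected binding, and scanned fluorescence was regression-normalized. Binding z-scores take the random background probes as reference.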

[2] = system: PPARg:RXRa IVT, anti-PPARg (NR concentration 270 nM, RXRa partner concentration 90 nM)
How it was run: as §1

[3] = system: PPARg DBDmut:RXRa IVT, anti-PPARg (DBD mutation: PPARg1 K132A/R137A, NR concentration 270 nM, RXRa partner concentration 90 nM)
How it was run: as §1

[4] = system: PPARg DBDmut IVT, anti-PPARg (DBD mutation: PPARg1 K132A/R137A, NR concentration 270 nM)
How it was run: as §1

[5] = system: PPARg homodimer (NR concentration 180 nM)
How it was run: as §1

[6] = system: PXR:RXRa (NR concentration 270 nM, RXRa partner concentration 90 nM)
How it was run: as §1

[7] = system: PXR homodimer (NR concentration 270 nM)
How it was run: as §1

[8] = system: RARa:RXR (NR concentration 270 nM, RXRa partner concentration 90 nM)
How it was run: as §1

[9] = system: RARa homodimer (NR concentration 270 nM)
How it was run: as §1

[10] = system: RARb:RXRa (NR concentration 270 nM, RXRa partner concentration 90 nM)
How it was run: as §1

[11] = system: RARb homodimer (NR concentration 270 nM)
How it was run: as §1

[12] = system: RARg:RXRa (NR concentration 270 nM, RXRa partner concentration 90 nM)
How it was run: as §1

[13] = system: RARg homodimer (NR concentration 270 nM)
How it was run: as §1

[14] = system: RXRa DBDmut IVT, anti-RXR (DBD mutation: RXRa K156A/R161A, NR concentration 90 nM)
How it was run: as §1

[15] = system: RXRa homodimer (NR concentration 180 nM)
How it was run: as §1

[16] = system: THRa:RXRa (NR concentration 90 nM, RXRa partner concentration 90 nM)
How it was run: as §1

[17] = system: THRa homodimer (NR concentration 90 nM)
How it was run: as §1

[18] = system: VDR homodimer (NR concentration 270 nM)
How it was run: as §1

Sequence | PBM binding z-score [1] | PBM binding z-score [2] | PBM binding z-score [3] | PBM binding z-score [4] | PBM binding z-score [5] | PBM binding z-score [6] | PBM binding z-score [7] | PBM binding z-score [8] | PBM binding z-score [9] | PBM binding z-score [10] | PBM binding z-score [11] | PBM binding z-score [12] | PBM binding z-score [13] | PBM binding z-score [14] | PBM binding z-score [15] | PBM binding z-score [16] | PBM binding z-score [17] | PBM binding z-score [18]
CCTTACGGGTCACTGACAGGTTATAGCTTTTGGA | 3.62 | 3.94 | -0.188 | -0.142 | 1.82 | 3.38 | -0.201 | 4.13 | 0.634 | 3.74 | 3.45 | 5.62 | 4.37 | 1.64 | 4.7 | 2.82 | 0.24 | 0.718
CCTTACGGGTCACGAGGGTATAGCACGACGAGCG | 3.29 | 5.07 | 0.569 | 0.0491 | 2.12 | 4.23 | -0.0662 | 4.88 | 0.889 | 4.44 | 3.35 | 5.85 | 5.72 | 0.613 | 6.79 | 3.56 | 0.0461 | 1.29
CGAACTAGGCCATCCAGGACAGTGAATACATTGA | 6 | 5.51 | 0.953 | 0.808 | 0.048 | -0.289 | -0.148 | 0.254 | 0.507 | 0.809 | 0.41 | 0.517 | 0.851 | 0.537 | 0.302 | 1.57 | 0.93 | 0.275
ACAGACAGGTGATGAAGGTAACTCAAGCTATCAT | 0.0752 | 0.481 | -0.066 | 0.468 | 0.000193 | -0.188 | 0.00644 | -0.191 | 0.18 | 0.252 | 0.13 | 0.288 | 0.537 | -0.0436 | 0.166 | 0.289 | -0.0849 | -0.318
TCTATTATTTGAAGGGCAACCGACGAGTCCGTTT | 2.78 | 0.734 | 0.771 | 1.44 | 2.12 | 1.23 | 1.48 | 0.961 | 3.23 | 1.56 | 1.34 | 0.739 | 0.634 | 2.12 | 0.997 | 0.552 | 0.572 | 2.12
AATACAGGGTCTCTAGGCCAGAGTAGGTACGAAT | 0.633 | 1.69 | -0.23 | -0.134 | 0.115 | -0.522 | -0.459 | -0.47 | -0.399 | 0.389 | 0.256 | 0.0798 | 0.292 | -0.254 | -0.15 | 0.0248 | -0.0749 | 0.143
CATAGAGGGTCAGCTAGGCCAGAGTAGGGACGGC | 1.42 | 2.21 | 0.395 | 0.25 | 1.26 | 1.2 | -0.122 | 1.9 | -0.0533 | 3.82 | 3.06 | 3.83 | 4.33 | 0.356 | 3.3 | 2 | 0.171 | 0.395
CCTAGTTGGTCAAGGTCAAACACGCTATAGGTAC | 2.18 | 3.37 | 0.444 | 1.42 | 3.34 | 4.48 | 3.25 | 4.41 | 2.79 | 4.19 | 4.29 | 4.69 | 4.37 | 2.71 | 4.76 | 4.07 | 3.39 | 4.52
CATACAGGGTCAGCCAGGCCAGAGTAGGGACGGC | 1 | 2.6 | 0.502 | 0.692 | 1.27 | 2.5 | 0.168 | 3.13 | 0.562 | 4.1 | 3.14 | 4.58 | 4.31 | 1.4 | 4.58 | 3.36 | 1.19 | 1.78
CCTCTTAGTTGACCATAAGGGCAACCGAAGCTCG | 0.417 | 0.373 | 0.452 | -0.136 | 1.43 | 0.861 | 0.453 | 1.04 | 0.928 | 1.7 | 2.25 | 1.17 | 1.15 | 0.285 | 0.712 | 2.07 | 1.59 | 0.985
TCTATTAGTTGTTTAGGGCAACCGAAACAGCGGA | 1.98 | 1.19 | 1.27 | 0.951 | 0.794 | 0.621 | 0.33 | 0.698 | 1.2 | 1.13 | 0.623 | 0.681 | 0.7 | 0.754 | 0.557 | 1.07 | 0.864 | 0.463
TCTATGAGTTGATTAGGGCAACCGAAACAGCGGA | 1.35 | 1.19 | -0.00987 | -0.582 | -0.0125 | 0.279 | -0.195 | 0.487 | -0.0986 | 0.711 | 0.553 | 0.54 | 0.536 | 1.45 | 0.681 | 0.857 | -0.131 | 0.333
CAAACTATGTCACCGGAAGGTCAAAGTCCGCATG | 5.08 | 5.25 | 0.711 | 1.64 | 3.93 | 4.29 | 2.1 | 4.93 | 2.43 | 3.7 | 4.63 | 5.37 | 4.06 | 1.32 | 4.15 | 3.11 | 1.99 | 2.33
CCAAACAGGTGAGAAGGTAACTCAGCCTCGATTA | 1.49 | 1.46 | 0.108 | -0.155 | 0.805 | -0.406 | 0.0845 | 0.105 | 0.426 | 0.534 | 0.453 | 0.434 | 0.256 | -0.0242 | 0.335 | 0.199 | 0.0192 | -0.08
